Bioassay records as filed in PubChem BioAssay.
In the library only some 3.9% were active in any assay of this set; here they are far more common.
ATXN2 expr inh: reduces ATXN2 reporter expression in HEK-293 cells. HEK-293 ATXN2-luciferase reporter, luminescence, 24 h. Potency, µM (series often up to 57 µM), hits mostly inhibitors. 360,000 compounds, 0.72% hits; also: nearly all actives have a fitted effect of over 55% in size
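qHTS (up to 57 uM final) was run with 24 h compound exposure of reporter cells at 37 °C. Each well was multiplexed: SteadyGlo luminescence measured ATXN2-luciferase expression after a fluorogenic Gly-Phe-AFC viability readout (25 uM final).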
TGFb inhibitor: blocks TGF-b signaling; HepG2 CAGA-GFP TGF-b/SMAD3 reporter, GFP fluorescence, 18 h; TGF-beta stimulated, 500 pg/mL final; Potency, µM (titrated, usually from 46.1 µM), usual class: inhibitors; 410,000 compounds, 1.2% hits; AID 588855; also: nearly all actives have a fitted effect of over 65% in size
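HEPG2 CAGA-GFP, 1000 cells/well; 2 h settle, 37 C; cpd via pin tool; TGF-b 500 pg/mL final; 18 h, 37 C; GFP imaging ex488/em500-530; %Activity normalised to -TGF-b and +DMSO controls; CRC fit, curve class.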
HepG2 tox: kills HepG2 cells in TGF-b inhibitor counter-screen; HepG2 CAGA-GFP viability, ATP luminescence, 18 h; Potency, µM (titrated, usually from 46.1 µM), usual class: cytotoxic; 410,000 compounds, 0.76% hits; AID 588856
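CellTiter-Glo luminescence gave cytotoxicity after 18 hours at 37 degrees C. The cells were HepG2 CAGA-GFP in 1% FBS DMEM, stimulated with 500 pg/mL TGF-beta after compound addition. %Activity was normalised to no-cell wells (complete cell-killing) and DMSO (no toxicity), and curves were fitted and classified.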
ATXN viability: viability counter-screen for ATXN expression inhibitors | S2 cells (HEK-293 line with an ATXN2-luciferase reporter) viability, CellTiter-Fluor protease fluorescence, 24 h | Potency, µM (series often up to 56.7 µM), most hits filed as cytotoxic | 400,000 compounds, 0.49% hits | AID 651635; also: nearly all actives have a fitted effect of over 40% in size
HT1080NT lethal: kills 2HG-producing HT-1080-NT fibrosarcoma cells; HT-1080-NT fibrosarcoma viability, CellTiter-Glo ATP luminescence, 48 h; 360,000 compounds, 1.6% hits; AID 686970; Potency, µM (series often up to 46.1 µM), most hits filed as cytotoxic;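 also: NT is the 2HG producing partner of a matched IDH1 knockdown line; nearly all actives have a fitted effect of over 55% in size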
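Read-out is CellTiter-Glo luminescence after 10 minutes at room temperature, following 48 hours' compound treatment of HT-1080-NT cells (750 cells/well, RPMI, 5% FBS, 37 degrees C).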
HT1080 IDH1KD tx: toxicity to HT-1080 IDH1 knockdown cells (counter line); HT-1080 IDH1 knockdown viability, ATP luminescence, 48 h; Potency, µM (top dose mostly 46.1 µM), actives largely listed as cytotoxic; 360,000 compounds, 2% hits
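Viability of IDH1-knockdown HT-1080 fibrosarcoma cells was assessed by CellTiter-Glo after 48 h at 37 °C with titrated compound; concentration-effect curves were classified by fit quality and response size.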
Numbers stand for hits; – = inactive; ? = inconclusive; · = no result given; [ ] = remark or other dose. Calls follow the shape of the dose curve; as a rule, active = well fitted curve in the direction sought with a large enough effect; inconclusive = small, poorly fitted or top-dose-only effect, or another doubt; inactive = no such curve, though single readings can be large; an effect the other way counts as inactive or inconclusive.

SMILES	ATXN2 expr inh	TGFb inhibitor	HepG2 tox	ATXN viability	HT1080NT lethal	HT1080 IDH1KD tx
Cc1cccc(NC(=O)CNC(=O)Cn2ncc(Cl)c(Cl)c2=O)c1C	?	?	–	·	26µM	7.3µM
CCOc1ccccc1Nc1nnc(SCC(=O)Nc2nc(-c3ccc(OC)cc3)cs2)s1	–[11.3 µM]	–	–	–	–	–
O=C1/C(=N\S(=O)(=O)c2cccs2)C([n+]2ccccc2)=C([O-])c2ccccc21	·	2µM	–	11µM	?	–
COc1ccc(-c2ncncc2-c2csc(C)n2)c(O)c1OC	–	–	–	–	–	–
O=P(CCCCCCCCCP(=O)(c1ccccc1)c1ccccc1)(c1ccccc1)c1ccccc1	25µM	?	–	22µM	18µM	23µM
CC1=CC(C)(C)Nc2ccc(OC(=O)CN3C(=O)CCC3=O)cc21	?	–	16µM	–	?	2.5µM
Cc1cccc2cc(CN(Cc3ccco3)C(=O)Nc3cccc(C#N)c3)c(Cl)nc12	–	?	–	–	?	11µM
O=C1NC2CCCCC2C(=O)N1OS(=O)(=O)c1ccccc1 (stereo unspecified)	?	–	–	16µM	–	?
O=C(CCc1ccccc1)NC(NC(=S)Nc1ccc(Br)cc1)C(Cl)(Cl)Cl (stereo unspecified)	?	?	–	–	17.8µM	?
COc1ccc2c(c1)/C(=C/c1cc(OC)c(OC)c(OC)c1)C(=O)N2	–	?	–	?	5.8µM	5.8µM
CCN1CCCC1CNC(=O)c1cnn(-c2nccc(-c3cc(OC)ccc3OC)n2)c1C (stereo unspecified)	·	·	·	–	·	·
COc1ccc(C(C)=O)cc1CC1(C)C(=O)Nc2ccc(OC(F)(F)F)cc21 (stereo unspecified)	–	–	–	–	–	–
CCN1C(=O)N[C@@H](c2cccc(C(F)(F)F)c2)C(C(=O)OC)=C1C	–	–	–	–	–	–
O=[N+]([O-])c1ccc(NC(=S)NCc2ccncc2)cc1	–	–	–	–	–	–
O=C(CCCOc1ccc(Cl)cc1Cl)N/N=C/c1ccccc1	–	?	–	–	–	–
O=C(O)c1ccc(/C=C2/SC(=S)N(Cc3ccccc3)C2=O)cc1	–	–	–	–	–	–
CC(=O)c1ccc(N2CCN(S(=O)(=O)c3ccc4c(c3)C(Cl)(Cl)C(=O)N4)CC2)cc1	–	22µM	–	–	·	·
N=c1c2c(-c3ccccc3)c(-c3ccccc3)n(Cc3ccco3)c2ncn1CCCn1ccnc1	–	?	–	?	?	?
Cc1ccc(C)c(N2CCN(C(=O)c3cc4ccc5cccnc5c4[nH]3)CC2)c1	·	15.8µM	–	·	·	·
CCCCn1c(=N)n(CC(O)c2ccccc2)c2ccccc21 (stereo unspecified)	–	–	–	–	–	–
C/C(N)=C(/C#N)C(=O)CSc1nc2cc(Cl)ccc2s1	–	–	–	–	35.5µM	–
CC(C)(C)CC(C)(C)N=C1Nc2ccc(Cl)cc2N[C@]12C[C@H]1CCCC(=O)N3CC[C@@H](C2)[C@@H]13	·	?	8.91µM	·	·	·
CCOCCc1nn2c(=O)cc(COC(=O)c3ccccc3NC(=O)C3CCCCC3)nc2s1	–	–	–	–	·	·
Cc1ccc(Nc2cc(C)nn2-c2nc(C)cc(=O)[nH]2)cc1	1.12µM	2.24µM	–	2µM	?	?
CC(C)(C)c1ccc(C(=O)NCC(c2cccs2)S(=O)(=O)c2cccs2)cc1 (stereo unspecified)	–	–	–	?	·	·
SMILES	ATXN2 expr inh	TGFb inhibitor	HepG2 tox	ATXN viability	HT1080NT lethal	HT1080 IDH1KD tx
CCCCCCCCCCCCCCCCn1cc[n+](CC(C)=O)c1	?	20µM	–	30µM	?	–
O=C(NCCCN1CCCCCC1)c1ccc2c(c1)sc1nc(-c3ccccc3)cn12	·	?	16µM	·	·	·
Oc1ccc(/C=N/Nc2nc(-c3ccc(Cl)cc3)cc(C(F)(F)F)n2)cc1	?	?	–	?	?	16.4µM
Cc1ccc(C(=O)O/N=C(\N)c2ccccn2)c(C)c1	?	–	–	?	16.4µM	14.6µM
COc1cc(CN2CCN(c3cccc(Cl)c3)CC2)cc(OC)c1OC	?	–	–	–	8.91µM	7.08µM
Cc1nn(Cc2noc(C(=O)NC(C)c3ccccc3)n2)c(C)c1Br (stereo unspecified)	–	–	–	–	·	·
CCc1ccc(CNC(=O)CSc2cc(=O)n(C)c3ccc(Cl)cc23)cc1	–	–	–	–	·	·
Cc1ccc(Nc2cc(C)nc3nncn23)c(C)c1	–	?	–	–	·	·
Cc1cc(NC(=O)CSc2nc(-c3cccs3)cc(C(F)(F)F)n2)no1	–	?	–	–	0.79µM	0.5µM
N#C/C(=C/c1ccc([N+](=O)[O-])cc1)C(=O)Nc1ccccc1O	–	–	–	–	–	–
CN(C)c1ccc(C2Nc3ccc4ccccc4c3C3=C2C(=O)CC(C)(C)C3)cc1Br (stereo unspecified)	–	·	·	·	·	·
Cc1c2ccccc2cc[n+]1C	·	–	–	·	·	·
COCCCCC(=NOCCN)c1ccc(C(F)(F)F)cc1	?	·	·	–	·	·
CCCCCCN1C[C@@H](n2cc(C3CC3)nn2)[C@H](O)C[C@@H]1c1ccc(OC)cc1	?	?	–	20µM	–	–
COc1ccc(OC)c(-c2cc(-c3cccnc3)nc(N)c2C#N)c1	–	–	–	–	1.84µM	1.46µM
OCC1CCN(Cc2cn(Cc3ccccc3)nc2-c2cc3ccccc3o2)CC1	–	–	–	–	?	?
Cc1cccc(N=N/C(=C\O)C(=O)c2cccs2)c1	?	?	–	?	?	13µM
O=C(CNC(=O)c1ccco1)N=Nc1c(O)n(CCc2ccccc2)c2ccccc12	·	?	–	?	4.11µM	1.84µM
CC(C)CNc1ncnc2c1sc1nc(N3CCOCC3)c3c(c12)CC(C)(C)OC3	–	–	–	–	–	–
Cc1ccc(S(=O)(=O)NC2=C(N3CCN(c4ccccc4F)CC3)C(=O)c3ccccc3C2=O)cc1	–	–	–	?	–	–
CC#CCC(C)[C@H](O)/C=C/[C@@H]1[C@H]2c3cccc(CCCC(=O)O)c3O[C@H]2C[C@H]1O (stereo partly specified)	·	·	·	–	·	·
CCO[C@H]1OC(C(=O)NCc2nc3ccccc3[nH]2)=C[C@@H](c2ccc(Br)cc2)[C@@H]1CCCO	?	–	–	?	?	–
CCN1C(=NCc2cccc(C(F)(F)F)c2)N[C@@H](c2cccc(C(F)(F)F)c2)C(C(=O)OC)=C1C	·	3.5µM	–	·	·	·
Cc1cccnc1-c1cccc2c1OC(CNC(=O)C1CCCc3c1[nH]c1ccccc31)C2 (stereo unspecified)	·	·	·	–	·	·
CCN(CC)c1nc(C#N)nc(N2CCOCC2)n1	·	–	–	·	·	·
FC(F)(F)c1cc(CO[C@@H]2CCCN[C@@H]2c2ccccc2)cc(C(F)(F)F)c1	?	?	–	·	?	23.1µM
Cc1oc2ncn(C)c(=O)c2c1C(=O)NCc1ccc(Cl)cc1	–	–	–	–	·	·
